Laboratory results reported in PubChem BioAssay (NCATS).
Inconclusive results are not listed. The source made the active and inactive calls. The call rests on the fitted dose curve; in most records, active means well fitted curve in the direction sought with a large enough effect; inconclusive means small, poorly fitted or top-dose-only effect, or another doubt; inactive means no such curve, though single readings can be large; an effect the other way counts as inactive or inconclusive.

Key:
[1] = S16 Schwann cell PMP22 intronic element firefly luciferase assay (AID 624032); further: nearly all actives have a fitted effect of over 30% in size
In short: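 Rat S16 Schwann cells stably carrying a PMP22 intronic element-driven Fluc reporter were seeded overnight, then exposed to compounds for 24 h at 37 °C. Luminescence was normalized to PTC124 (positive control) and DMSO (0% activity).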

7G8 = assay: qHTS profiling for inhibitors of Plasmodium falciparum proliferation (AID 504749); further: nearly all actives have a fitted effect of over 60% in size; conditions: P. falciparum in erythrocytes, SYBR Green DNA, 72 h; series mostly up to 28.7 µM
In short: (§1)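 Quantitative HTS: compounds pinned into medium, infected erythrocytes added (0.3% parasitemia, 2.5% hematocrit), 72 h culture at 37 C under 5% CO2. Saponin/Triton lysis with SYBR Green I, overnight RT, then fluorescence read.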

ATS95 = assay: as above; conditions: P. falciparum in erythrocytes, SYBR Green DNA, 72 h; series mostly up to 28.7 µM
In short: as §1

CP203 = assay: as above; conditions: P. falciparum in erythrocytes, SYBR Green DNA, 72 h; series mostly up to 28.7 µM
In short: as §1

CP215 = assay: as above; conditions: P. falciparum in erythrocytes, SYBR Green DNA, 72 h; series mostly up to 28.7 µM
In short: as §1

CP260 = assay: as above; conditions: P. falciparum in erythrocytes, SYBR Green DNA, 72 h; series mostly up to 28.7 µM
In short: as §1

CP266 = assay: as above; conditions: P. falciparum in erythrocytes, SYBR Green DNA, 72 h; series mostly up to 28.7 µM
In short: as §1

CP268 = assay: as above; conditions: P. falciparum in erythrocytes, SYBR Green DNA, 72 h; series mostly up to 28.7 µM
In short: as §1

CP291 = assay: as above; conditions: P. falciparum in erythrocytes, SYBR Green DNA, 72 h; series mostly up to 28.7 µM
In short: as §1

CP297 = assay: as above; conditions: P. falciparum in erythrocytes, SYBR Green DNA, 72 h; series mostly up to 28.7 µM
In short: as §1

CP325 = assay: as above; conditions: P. falciparum in erythrocytes, SYBR Green DNA, 72 h; series mostly up to 28.7 µM
In short: as §1

CP335 = assay: as above; conditions: P. falciparum in erythrocytes, SYBR Green DNA, 72 h; series mostly up to 28.7 µM
In short: as §1

DIV14 = assay: as above; conditions: P. falciparum in erythrocytes, SYBR Green DNA, 72 h; series mostly up to 28.7 µM
In short: as §1

DIV17 = assay: as above; conditions: P. falciparum in erythrocytes, SYBR Green DNA, 72 h; series mostly up to 28.7 µM
In short: as §1

GB4 = assay: as above; conditions: P. falciparum in erythrocytes, SYBR Green DNA, 72 h; series mostly up to 28.7 µM
In short: as §1

ICS = assay: as above; conditions: P. falciparum in erythrocytes, SYBR Green DNA, 72 h; series mostly up to 28.7 µM
In short: as §1

P93_24 = assay: as above; conditions: P. falciparum in erythrocytes, SYBR Green DNA, 72 h; series mostly up to 28.7 µM
In short: as §1

PC26 = assay: as above; conditions: P. falciparum in erythrocytes, SYBR Green DNA, 72 h; series mostly up to 28.7 µM
In short: as §1

PC49 = assay: as above; conditions: P. falciparum in erythrocytes, SYBR Green DNA, 72 h; series mostly up to 28.7 µM
In short: as §1

CP247 = assay: as above; conditions: P. falciparum in erythrocytes, SYBR Green DNA, 72 h; series mostly up to 28.7 µM
In short: as §1

Measured: Potency
Potency means the concentration at half of the fitted maximal effect.

CCCCCOC(=O)Nc1nc(=O)n(C2O[C@H](C)[C@@H](O)[C@@H]2O)cc1F (stereo partly specified)
not listed: CP247
inactive: all other assays above

CO/N=C(/C(=O)N[C@@H]1C(=O)N2C(C(=O)O)=C(CSc3nnnn3C)CS[C@H]12)c1csc(N)n1
not listed: CP203 | CP266
inactive: all other assays above

CC[C@H](C)[C@H]1O[C@]2(CC[C@@H]1C)C[C@@H]1C[C@@H](C/C=C(\C)[C@H](O[C@@H]3C[C@H](OC)[C@H](O[C@@H]4C[C@H](OC)[C@@H](O)[C@H](C)O4)[C@H](C)O3)[C@@H](C)/C=C/C=C3\CO[C@@H]4[C@H](O)C(C)=C[C@@H](C(=O)O1)[C@]34O)O2
active: [1] 9070 nM | 7G8 2000 nM | ATS95 1120 nM | CP203 1510 nM | CP215 1350 nM | CP247 1000 nM | CP260 2240 nM | CP268 1690 nM | CP291 1510 nM | CP297 1510 nM | CP325 1350 nM | CP335 1350 nM | DIV14 1690 nM | DIV17 2130 nM | GB4 1510 nM | ICS 1260 nM | P93_24 1260 nM | PC26 1200 nM

C[C@@H](O)[C@@H]1C(=O)N2C(C(=O)O)=C([C@H]3CCCO3)S[C@H]12
inactive: all assays above

CCN(CC)CC(=O)Nc1c(C)cc(C)cc1C
not listed: CP335
inactive: all other assays above

OCC(CO)NC1C[C@](O)(CO)[C@@H](O)[C@H](O)[C@H]1O (stereo partly specified)
not listed: CP266 | CP291
inactive: all other assays above

O=C(O)c1ccc(N[C@@H]2OC[C@@H](O)[C@@H](O)[C@@H]2O)cc1
not listed: CP266
inactive: all other assays above

OCC1OC(O)C(O)C(O)C1O (stereo unspecified)
not listed: CP291 | CP297 | CP325 | DIV14 | DIV17 | GB4 | PC26
inactive: all other assays above

O=C(O)Cc1sc(-c2ccc(Cl)cc2)nc1-c1ccccc1
not listed: CP215
inactive: all other assays above

CO/N=C(/C(=O)N[C@@H]1C(=O)N2C(C(=O)O)=C(CSc3cnns3)CS[C@H]12)c1csc(N)n1
not listed: CP266
inactive: all other assays above

CO/N=C(/C(=O)N[C@@H]1C(=O)N2C(C(=O)O)=C(CSC(=O)c3ccco3)CSC12)c1csc(N)n1 (stereo partly specified)
not listed: GB4
inactive: all other assays above

C=C1/C(=C\C=C2/CCC[C@]3(C)[C@@H]([C@H](C)/C=C/[C@@H](O)C4CC4)CC[C@@H]23)C[C@@H](O)C[C@@H]1O
active: [1] 10200 nM
not listed: 7G8 | CP260 | CP291 | ICS | P93_24
inactive: all other assays above
